Results reported in PubChem BioAssay (NCATS).
Inconclusive results are not listed. Active and inactive are the calls of the source. Unless noted, calls follow the shape of the dose curve; as a rule, active = well fitted curve in the direction sought with a large enough effect; inconclusive = small, poorly fitted or top-dose-only effect, or another doubt; inactive = no such curve, though single readings can be large; an effect the other way counts as inactive or inconclusive.

Columns and labels:
[1] = qHTS to identify inhibitors of the type 1 interferon - major histocompatibility complex class I in skeletal muscle: primary screen against the NCATS Pharmaceutical Collection (AID 1347407);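 also: luminescence of HiBiT knocked into endogenous HLA-B as interferon-induced MHC class I level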; also: potency is read from the fitted curve at half-maximal effect
Method in brief: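 Cells were seeded with 4 ng/ml IFN-beta, incubated 1 h, then dosed with compounds over eight 1:5 steps up to 46 uM final. After 24 h at 37 C, HiBiT lytic reagent was added and luminescence read after 10 min lysis in the dark.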

[2] = molecular target: Protein phosphatase 1D (Homo sapiens) (UniProt O15297); assay: RapidFire Mass Spectrometry qHTS Assay for Modulators of WT P53-Induced Phosphatase 1 (WIP1) (AID 1347424);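 also: amount of dephosphorylated VEPPL-S-QETFS peptide product formed by WIP1; series mostly up to about 63 µM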
Protein phosphatase 1D (Homo sapiens), sequence (O15297 whole entry, looked up): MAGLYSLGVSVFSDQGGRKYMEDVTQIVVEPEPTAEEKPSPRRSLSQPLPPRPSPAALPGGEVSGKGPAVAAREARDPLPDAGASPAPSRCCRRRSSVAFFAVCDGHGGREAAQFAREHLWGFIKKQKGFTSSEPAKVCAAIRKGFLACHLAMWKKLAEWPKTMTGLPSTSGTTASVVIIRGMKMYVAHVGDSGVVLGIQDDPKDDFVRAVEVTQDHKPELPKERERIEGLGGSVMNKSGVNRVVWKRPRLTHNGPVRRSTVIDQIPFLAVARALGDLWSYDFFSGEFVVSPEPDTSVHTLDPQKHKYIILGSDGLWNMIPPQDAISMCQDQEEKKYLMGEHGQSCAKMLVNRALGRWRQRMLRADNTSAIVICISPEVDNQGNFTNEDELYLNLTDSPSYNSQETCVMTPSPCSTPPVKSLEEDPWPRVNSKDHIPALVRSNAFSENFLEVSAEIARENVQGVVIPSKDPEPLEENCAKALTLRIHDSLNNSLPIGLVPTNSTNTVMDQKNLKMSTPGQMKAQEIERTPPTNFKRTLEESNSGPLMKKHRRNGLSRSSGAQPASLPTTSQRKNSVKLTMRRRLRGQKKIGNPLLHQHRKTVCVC
Method in brief: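 WIP1 (10 nM final) was preincubated 1 h at room temperature with compounds in Tris-HCl pH 7.5, 30 mM MgCl2, TCEP, EGTA, BSA; 2 uM VEPPL-pS-QETFS phosphopeptide was added for 5 min, quenched with formic acid, and dephosphorylated product quantified by RapidFire MS.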

[3] = molecular target: Protein phosphatase 1D (Homo sapiens) (UniProt O15297); assay: Rhodamine-PBP qHTS Assay for Modulators of WT P53-Induced Phosphatase 1 (WIP1) (AID 1347425)
Method in brief: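 5 nM WIP1 + 10 uM Rh-PBP, 50 mM Tris pH 7.5, 30 mM MgCl2, 1 mM TCEP, 0.1 mM EGTA, BSA; cpds pinned, 1 hr RT; + 10 uM phosphopeptide; fluorescence 1-min reads x 11 min; delta = f1 - f0.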

[4] = Primary qHTS for inhibitors of La Crosse Virus (LACV) - induced cell death in SH-SY5Y cells (AID 1508616);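 also: top concentration of the series differs between compounds; higher means more rescue of cells from virus-induced death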
Method in brief: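 SH-SY5Y cells (6000/well) plated 24 h, then given compounds by pin transfer and LACV at 0.01 MOI for 6 days at 37C. Viability measured by ATPLite luminescence, normalized to infected DMSO and uninfected DMSO.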

[5] = molecular target: Calcium and integrin-binding protein 1 (Homo sapiens) (UniProt Q99828); assay: Primary qHTS for Identification of Calcium Integrin Binding Protein 1 (CIB1) Competitor (AID 1508620);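 also: GST tagged CIB1 binding a fluorescein labelled alphaIIb integrin peptide tracer; top concentration of the series differs between compounds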
Calcium and integrin-binding protein 1 (Homo sapiens), sequence (Q99828 whole entry, looked up): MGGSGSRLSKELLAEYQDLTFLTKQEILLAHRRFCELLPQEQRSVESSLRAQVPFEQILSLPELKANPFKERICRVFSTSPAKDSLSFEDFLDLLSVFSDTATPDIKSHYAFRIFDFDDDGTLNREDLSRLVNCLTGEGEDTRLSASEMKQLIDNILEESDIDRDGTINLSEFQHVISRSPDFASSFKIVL
Method in brief: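 Fluorescence polarization competition: CIB1-GST (1 uM final) preincubated with compound 15 min at room temperature, then FITC-labeled alphaIIb peptide (100 nM final) added for another 15 min. Polarization read at Ex 480/Em 540.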

[6] = A High-Content qHTS Against Drug Library for the Identification of Small Molecules that Inhibit DYT1 Early Onset Primary Dystonia-Associated Cell Pathology (AID 1645839; calls by dose curve; also: potency is read from the fitted curve at half-maximal effect)
Method in brief: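 Readout: %pathology, the punctate EGFP-TorsinA distribution from imaging, as the primary channel and cell count as the toxicity counterscreen. HEK293 Flp-In cells expressing delE TorsinA were induced with tetracycline and treated with compound for 48 h.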

[7] = molecular target: Cytochrome P450 2D6 (Homo sapiens) (UniProt P10635); assay: Cytochrome P450 family 2 subfamily D member 6 (CYP2D6) small molecule antagonists: luciferase biochemical (cell-free) qHTS assay (AID 1645840; active = well fitted curve in the direction sought with a large enough effect in the repeat runs; an effect the other way counts as inactive or inconclusive; also: nearly all actives have a fitted effect of over 55% in size; also: potency is read from the fitted curve at half-maximal effect)
Cytochrome P450 2D6 (Homo sapiens), sequence (P10635 whole entry, looked up): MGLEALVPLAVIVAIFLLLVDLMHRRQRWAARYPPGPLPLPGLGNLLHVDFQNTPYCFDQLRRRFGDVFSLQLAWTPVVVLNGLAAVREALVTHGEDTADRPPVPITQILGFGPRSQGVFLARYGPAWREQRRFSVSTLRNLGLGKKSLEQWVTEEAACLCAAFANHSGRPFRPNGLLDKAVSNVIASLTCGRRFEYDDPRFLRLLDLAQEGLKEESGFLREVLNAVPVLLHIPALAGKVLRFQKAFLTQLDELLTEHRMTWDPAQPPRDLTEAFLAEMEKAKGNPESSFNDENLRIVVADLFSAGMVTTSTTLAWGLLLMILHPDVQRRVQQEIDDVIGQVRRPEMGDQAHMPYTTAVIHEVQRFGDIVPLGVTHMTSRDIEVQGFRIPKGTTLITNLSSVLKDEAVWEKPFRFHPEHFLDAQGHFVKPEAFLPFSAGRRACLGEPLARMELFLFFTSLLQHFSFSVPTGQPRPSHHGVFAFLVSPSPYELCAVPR
Method in brief: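 P450-Glo luminescent screen: recombinant CYP2D6 enzyme–proluciferin substrate mix preincubated with compound 10 min at room temperature, then NADPH regeneration added for 1 h at room temperature. Detection reagent added for 20 min; luciferin light read as relative luminescence units.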

[8] = molecular target: Cytochrome P450 2C9 (Homo sapiens) (UniProt P11712); assay: Cytochrome P450 family 2 subfamily C member 9 (CYP2C9) small molecule antagonists: luciferase biochemical (cell-free) qHTS assay (AID 1645842; active = well fitted curve in the direction sought with a large enough effect in the repeat runs; an effect the other way counts as inactive or inconclusive; also: nearly all actives have a fitted effect of over 55% in size; also: potency is read from the fitted curve at half-maximal effect)
Cytochrome P450 2C9 (Homo sapiens), sequence (P11712 whole entry, looked up): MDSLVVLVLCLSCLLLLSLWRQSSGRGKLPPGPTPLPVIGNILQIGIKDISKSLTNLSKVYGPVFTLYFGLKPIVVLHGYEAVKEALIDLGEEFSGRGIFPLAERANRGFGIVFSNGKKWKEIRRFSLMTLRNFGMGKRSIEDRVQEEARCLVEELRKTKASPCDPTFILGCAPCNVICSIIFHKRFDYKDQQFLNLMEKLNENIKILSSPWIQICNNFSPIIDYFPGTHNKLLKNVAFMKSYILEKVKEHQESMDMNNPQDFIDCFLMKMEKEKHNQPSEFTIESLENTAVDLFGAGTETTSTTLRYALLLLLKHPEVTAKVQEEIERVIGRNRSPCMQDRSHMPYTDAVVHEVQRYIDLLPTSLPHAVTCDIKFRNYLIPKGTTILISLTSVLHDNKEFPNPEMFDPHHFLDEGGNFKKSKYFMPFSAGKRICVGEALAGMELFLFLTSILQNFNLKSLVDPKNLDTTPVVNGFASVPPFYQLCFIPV
Method in brief: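 Luminescence, after 20 min with luciferin detection reagent, reflected CYP2C9 turnover during a 1 h NADPH-driven reaction at 37C. Enzyme-substrate mix contained 0.4% bovine serum albumin and was preincubated with compound 10 min at room temperature.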

[9] = molecular target: Cytochrome P450 3A4 (Homo sapiens) (UniProt P08684); assay: Cytochrome P450 family 3 subfamily A member 4 (CYP3A4) small molecule antagonists: luciferase qHTS assay (AID 1645841; active = well fitted curve in the direction sought with a large enough effect in the repeat runs; an effect the other way counts as inactive or inconclusive; also: nearly all actives have a fitted effect of over 45% in size)
Cytochrome P450 3A4 (Homo sapiens), sequence (P08684 whole entry, looked up): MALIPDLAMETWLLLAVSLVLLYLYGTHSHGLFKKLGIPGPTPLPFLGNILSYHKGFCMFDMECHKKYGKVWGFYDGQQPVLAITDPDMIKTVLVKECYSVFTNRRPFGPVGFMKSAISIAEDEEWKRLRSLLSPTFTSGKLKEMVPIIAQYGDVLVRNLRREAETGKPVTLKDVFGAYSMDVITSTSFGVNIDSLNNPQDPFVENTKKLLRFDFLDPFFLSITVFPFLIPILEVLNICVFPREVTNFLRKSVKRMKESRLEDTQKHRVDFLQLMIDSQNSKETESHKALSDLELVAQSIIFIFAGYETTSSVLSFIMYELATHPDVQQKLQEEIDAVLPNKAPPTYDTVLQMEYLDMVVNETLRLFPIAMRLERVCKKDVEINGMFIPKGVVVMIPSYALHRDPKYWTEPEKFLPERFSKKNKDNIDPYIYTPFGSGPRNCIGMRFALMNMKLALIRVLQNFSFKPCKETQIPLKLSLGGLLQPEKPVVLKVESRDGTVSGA
Method in brief: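 P450-Glo CYP3A4 enzyme with proluciferin substrate was preincubated with DMSO-dissolved compounds for 10 min at room temperature. NADPH regeneration solution started a 1 h reaction. Detection reagent stopped it, and luminescence was read after 20 min.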

[10] = Primary qHTS for small molecule stabilizers of the endoplasmic reticulum resident proteome: Secreted ER Calcium Modulated Protein (SERCaMP) assay (AID 1508630)
Method in brief: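 GLuc-SERCaMP-expressing SH-SY5Y cells, pretreated 16 h with compound, are challenged with thapsigargin to empty ER calcium stores; after 4 h, coelenterazine is added directly to the medium and luminescence is imaged.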

Measured: Potency

CC(=O)Nc1c(I)c(NC(C)=O)c(I)c(C(=O)O)c1I
not listed: [9] | [10]
inactive: all other assays above

O=P(O)(O)OCC(O)CO (stereo not drawn)
not listed: [6] | [9] | [10]
inactive: all other assays above

CCOC(=O)NNc1ccc(N(CC)CC(C)O)nn1 (stereo not drawn)
not listed: [9] | [10]
inactive: all other assays above

CCC(C(=O)OCCN1CCOC(c2ccccc2)C1C)c1ccccc1 (stereo not drawn)
active: [7] 1.74 µM | [8] 2.19 µM
not listed: [9] | [10]
inactive: all other assays above

CC(=O)N1CCN(c2ccc(O)cc2)CC1
not listed: [7] | [9] | [10]
inactive: all other assays above

Cc1ccc(C(=O)C(=O)O)cc1C
not listed: [7] | [9] | [10]
inactive: all other assays above

CC(CC1c2ccccc2CCc2ccccc21)CN(C)C (stereo not drawn)
active: [7] 0.246 µM
not listed: [6] | [9] | [10]
inactive: all other assays above

C/C(=N/NC(=O)c1ccncc1)C(=O)O
inactive: [1] | [2] | [3] | [4] | [5] | [8]

COC(=O)c1cc(S(N)(=O)=O)ccc1OC
not listed: [6] | [9] | [10]
inactive: all other assays above

CCCCCC1Nc2cc(C(F)(F)F)c(S(N)(=O)=O)cc2S(=O)(=O)N1 (stereo not drawn)
active: [7] 3.89 µM | [8] 1.95 µM
not listed: [6] | [10]
inactive: all other assays above

CCOCCn1c(C2CCN(CCc3ccc(C(C)(C)C(=O)O)cc3)CC2)nc2ccccc21
not listed: [7] | [9] | [10]
inactive: all other assays above

CN(CC1(C)CCCO1)S(=O)(=O)c1ccc(Cl)c(S(N)(=O)=O)c1 (stereo not drawn)
not listed: [9] | [10]
inactive: all other assays above

CC(C)C[C@H](NC(=O)CNC(=O)[C@H](Cc1ccc(O)cc1)NC(=O)[C@H](CO)NC(=O)[C@H](Cc1c[nH]c2ccccc12)NC(=O)[C@H](Cc1cnc[nH]1)NC(=O)[C@@H]1CCC(=O)N1)C(=O)N[C@@H](CCCN=C(N)N)C(=O)N1CCC[C@H]1C(=O)NCC(N)=O (stereo in doubt)
not listed: [6] | [9] | [10]
inactive: all other assays above

OC[C@]1(O)OC[C@@H](O)[C@H](O)[C@@H]1O
not listed: [9] | [10]
inactive: all other assays above

CN1CC[C@H](c2c(O)cc(O)c3c(=O)cc(-c4ccccc4Cl)oc23)[C@H](O)C1
active: [1] 0.21 µM | [7] 12.3 µM
inactive: [2] | [3] | [4] | [10] | [8]

NCC(=O)O
inactive: [1] | [2] | [3] | [4] | [6]

Oc1cccc2[nH]ccc12
active: [7] 15.5 µM
inactive: [1] | [2] | [3] | [4] | [5]

Cc1c(C)c2c(c(C)c1OC(=O)CCC(=O)OCCO)CC[C@@](C)(CCC[C@H](C)CCC[C@H](C)CCCC(C)C)O2
active: [6] 5.62 µM | [7] 12.3 µM
inactive: [1] | [2] | [3] | [4] | [10]

CC(=O)N[C@@H](CCC(N)=O)C(=O)O
not listed: [6] | [9] | [10]
inactive: all other assays above

CN(C)CCOC1=Cc2ccccc2Sc2ccc(Cl)cc21
active: [7] 1.1 µM
not listed: [6] | [9] | [10]
inactive: all other assays above

O=C(c1cc(O)c(O)c(O)c1)c1ccc(O)c(O)c1O
inactive: [1] | [2] | [3] | [4] | [6]

CC(C)NCCCC1(C(N)=O)c2ccccc2-c2ccccc21
inactive: [1] | [2] | [3] | [4] | [6]
active: [7] 3.89 µM

CNC(=O)c1c(I)c(NC(C)=O)c(I)c(C(=O)O)c1I
inactive: [1] | [2] | [3] | [4] | [5] | [7]

OCCCc1ccccc1
not listed: [5] | [8] | [9]
inactive: all other assays above

COc1ccc2cc(C=O)ccc2c1
active: [8] 12.3 µM
not listed: [7] | [9] | [10]
inactive: all other assays above

CCN1C(=O)c2ccccc2C1Nc1ccc(OCCN2CCCCC2)cc1 (stereo not drawn)
not listed: [7] | [9] | [10]
inactive: all other assays above

CO/N=C(/C(=O)N[C@@H]1C(=O)N2C(C(=O)O)=C(Cn3nnc(C)n3)CS[C@H]12)c1csc(N)n1
not listed: [5] | [9]
inactive: all other assays above
